The record followed here is PubChem BioAssay (EPA / NIEHS).

Common to all, as to settings: mRNA level, 48 h; actives raise or lower the signal
Read-out in assay [1]: Bcl-2 (BID) gene, BID (gene 637)
Description: LTEA_HepaRG_BID: Life Technologies and Expression Analysis (LTEA) Assay for Bcl-2 (BID) gene using HepaRG (AID 2283476). The essentials:
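Gene expression by qRT-PCR in HepaRG cells after 48 h exposure, duplicate wells, eight half-log concentrations topping at 100 uM in 0.5% DMSO. Normalized to ACTB, GAPDH, POLR2A; bidirectional fitting relative to DMSO.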

Read-out in the next assay: Caspase-3 (Homo sapiens) (UniProt P42574)
Description: LTEA_HepaRG_CASP3: Life Technologies and Expression Analysis (LTEA) Assay for cysteine-aspartic acid protease (CASP3) using HepaRG (AID 2283477). In a few lines: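 In HepaRG liver cells dosed for 48 h at up to 100 uM (eight-point, duplicate), CASP3 expression changes are scored by qRT-PCR. Activity is fitted in both directions with 0.5% DMSO as baseline.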

Read-out in assay [2]: Cytochrome P450 (CYP24A1), CYP24A1 (gene 1591)
Nature of the assay: LTEA_HepaRG_CYP24A1: Life Technologies and Expression Analysis (LTEA) Assay for Cytochrome P450 (CYP24A1) using HepaRG (AID 2283478). In a few lines:
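Human liver HepaRG cultures receive each chemical for 48 h across an eight-point half-log series topping at 100 uM in 0.5% DMSO. Induction or suppression of CYP24A1 mRNA is scored relative to vehicle after housekeeping-gene normalization.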

Read-out in assay [3]: Cytochrome P450 (CYP1A2), CYP1A2 (gene 1544)
Description: LTEA_HepaRG_CYP1A2: Life Technologies and Expression Analysis (LTEA) Assay for Cytochrome P450 (CYP1A2) using HepaRG (AID 2283479). The essentials: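 Assesses CYP1A2 mRNA in human HepaRG liver cells after 48 h chemical exposure at up to 100 uM. Values come from qRT-PCR with bidirectional curve fitting relative to DMSO.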

Read-out in assay [4]: cysteine-aspartic acid protease (CASP8), CASP8 (gene 841)
Description: LTEA_HepaRG_CASP8: Life Technologies and Expression Analysis (LTEA) Assay for cysteine-aspartic acid protease (CASP8) using HepaRG (AID 2283480). In a few lines:
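Differentiated HepaRG cells in serum-free induction medium, 48 h exposure, eight-point half-log series from 100 uM in 0.5% DMSO, duplicates. CASP8 mRNA by qRT-PCR, normalized to ACTB, GAPDH, POLR2A; bidirectional fit versus DMSO.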

Read-out in assay [5]: Cytochrome P450 (CYP2B6), CYP2B6 (gene 1555)
Nature of the assay: LTEA_HepaRG_CYP2B6: Life Technologies and Expression Analysis (LTEA) Assay for Cytochrome P450 (CYP2B6) using HepaRG (AID 2283481). The essentials:
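Using 48 h treatment of HepaRG cells in serum-free induction medium, concentrations spanned half-log steps from 100 uM in 0.5% DMSO vehicle. CYP2B6 mRNA induction or loss is scored by qRT-PCR against DMSO.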

Read-out in assay [6]: Cytochrome P450 2C19 (Homo sapiens) (UniProt P33261)
Nature of the assay: LTEA_HepaRG_CYP2C19: Life Technologies and Expression Analysis (LTEA) Assay for CYP2C19 using HepaRG (AID 2283482). The essentials:
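Human HepaRG liver cells received test chemicals for 48 h (highest 100 uM, half-log dilutions in 0.5% DMSO). CYP2C19 mRNA induction or loss is read by multiplexed qRT-PCR and fitted in both directions versus vehicle.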

Read-out in the next assay: CYP2C8 (gene 1558)
Nature of the assay: LTEA_HepaRG_CYP2C8: Life Technologies and Expression Analysis (LTEA) Assay for CYP2C8 using HepaRG (AID 2283483). The essentials:
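Differentiated HepaRG cells in serum-free induction medium exposed 48 h in duplicate to 8 half-log concentrations from 100 uM in 0.5% DMSO. CYP2C8 mRNA by qRT-PCR normalized to ACTB, GAPDH, POLR2A; bidirectional fit versus DMSO.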

Read-out in the next assay: CYP2C9 (gene 1559)
Description: LTEA_HepaRG_CYP2C9: Life Technologies and Expression Analysis (LTEA) Assay for CYP2C9 using HepaRG (AID 2283484). The essentials:
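Differentiated human HepaRG cells in serum-free induction medium were exposed 48 h to chemicals in 8-point half-log series from 100 uM (0.5% DMSO), in duplicate. CYP2C9 mRNA was measured by qRT-PCR, normalized to ACTB/GAPDH/POLR2A, with bidirectional fitting versus DMSO.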

Read-out in a further assay: CYP2E1 (gene 1571)
Description: LTEA_HepaRG_CYP2E1: Life Technologies and Expression Analysis (LTEA) Assay for CYP2E1 using HepaRG (AID 2283485). In a few lines:
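HepaRG cells, plated 48 h, then exposed 48 h in serum-free induction medium to eight half-log concentrations from 100 uM in 0.5% DMSO, duplicate. CYP2E1 mRNA by qRT-PCR, normalized to ACTB/GAPDH/POLR2A; bidirectional fit versus DMSO.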

Read-out in another assay: CYP4A11 (gene 1579)
Description: LTEA_HepaRG_CYP4A11: Life Technologies and Expression Analysis (LTEA) Assay for CYP4A11 using HepaRG (AID 2283486). The essentials: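 Readout is CYP4A11 mRNA induction or suppression (qRT-PCR, ACTB/GAPDH/POLR2A normalization) in human HepaRG cells after 48 h chemical treatment, concentrations to 100 uM in 0.5% DMSO, fitted bidirectionally against vehicle.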

Read-out in assay [7]: Cytochrome P450 3A4 (Homo sapiens) (UniProt P08684)
Description: LTEA_HepaRG_CYP3A4: Life Technologies and Expression Analysis (LTEA) Assay for CYP3A4 using HepaRG (AID 2283487). The essentials:
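In a human hepatic line (HepaRG), duplicate wells were treated 48 h with up to 100 uM chemical in half-log dilutions. Endpoint: CYP3A4 mRNA induction or loss relative to 0.5% DMSO vehicle, by qRT-PCR.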

Read-out in assay [8]: Pro-epidermal growth factor (Homo sapiens) (UniProt P01133)
Nature of the assay: LTEA_HepaRG_EGF: Life Technologies and Expression Analysis (LTEA) Assay for Epidermal growth factor (EGF) using HepaRG (AID 2283489). The essentials: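 EGF expression changes in human HepaRG cells are scored by bidirectional fitting relative to 0.5% DMSO controls. Chemicals are tested at eight half-log concentrations up to 100 uM for 48 h in serum-free induction medium.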

Read-out in assay [9]: Early growth response protein 1 (EGR1) transcription factor, EGR1 (gene 1958)
Nature of the assay: LTEA_HepaRG_EGR1: Life Technologies and Expression Analysis (LTEA) Assay for Early growth response protein 1 (EGR1) transcription factor using HepaRG (AID 2283490). The essentials:
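Differentiated HepaRG cells in serum-free induction medium exposed 48 hours, duplicate, to 8 half-log concentrations up to 100 uM in 0.5% DMSO. EGR1 mRNA measured by TaqMan qRT-PCR, normalized to ACTB, GAPDH, POLR2A; bidirectional fit versus DMSO.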

Read-out in assay [10]: Ezrin (EZR), EZR (gene 7430)
Description: LTEA_HepaRG_EZR: Life Technologies and Expression Analysis (LTEA) Assay for Ezrin (EZR) using HepaRG (AID 2283491). The essentials: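 Gain or loss of EZR mRNA is scored relative to 0.5% DMSO in human HepaRG cultures treated 48 h with test chemicals in duplicate, eight half-log concentrations from 100 uM.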

Read-out in assay [11]: Cytochrome P450 3A7 (Homo sapiens) (UniProt P24462)
Description: LTEA_HepaRG_CYP3A7: Life Technologies and Expression Analysis (LTEA) Assay for CYP3A7 using HepaRG (AID 2283492). In a few lines:
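Cells were thawed, plated, cultured 48 h, then treated for a further 48 h with chemicals (eight-point half-log series from 100 uM, 0.5% DMSO). RNA was isolated and CYP3A7 expression quantified by qRT-PCR normalised to ACTB, GAPDH and POLR2A.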

Read-out in a further assay: CYP3A5 (gene 1577)
Nature of the assay: LTEA_HepaRG_CYP3A5: Life Technologies and Expression Analysis (LTEA) Assay for CYP3A5 using HepaRG (AID 2283493). The essentials: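 HepaRG cells, plated 48 h then in serum-free induction medium, dosed in duplicate for 48 h with eight half-log concentrations up to 100 uM in 0.5% DMSO. Gene mRNA by Fluidigm TaqMan qRT-PCR, normalized to ACTB, GAPDH, POLR2A.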

Read-out in assay [12]: Fatty Acid-Binding Protein 1 (FABP1), FABP1 (gene 2168)
Description: LTEA_HepaRG_FABP1: Life Technologies and Expression Analysis (LTEA) Assay for Fatty Acid-Binding Protein 1 (FABP1) using HepaRG (AID 2283494). The essentials: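 Differentiated human HepaRG cells exposed 48 h in serum-free induction medium to eight half-log concentrations up to 100 uM (0.5% DMSO), duplicate. FABP1 mRNA by qRT-PCR, normalised to ACTB, GAPDH, POLR2A; bidirectional fitting against DMSO.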

Read-out in assay [13]: Cytochrome P450 4A22 (Homo sapiens) (UniProt Q5TCH4)
Nature of the assay: LTEA_HepaRG_CYP4A22: Life Technologies and Expression Analysis (LTEA) Assay for Cytochrome P450 4A22 (CYP4A22) using HepaRG (AID 2283495). In a few lines:
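Cryopreserved HepaRG cells, plated and cultured 48 h, then switched to serum-free induction medium and treated 48 h (duplicates, up to 100 uM, half-log steps, 0.5% DMSO). Expression change of CYP4A22 was fitted bidirectionally against vehicle.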

Read-out in assay [14]: DNA damage-inducible transcript 3 (DDIT3), DDIT3 (gene 1649)
Nature of the assay: LTEA_HepaRG_DDIT3: Life Technologies and Expression Analysis (LTEA) Assay for DNA damage-inducible transcript 3 (DDIT3) using HepaRG (AID 2283488). The essentials:
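HepaRG cells, 48 h after plating, exposed 48 h in serum-free induction medium to 8 half-log concentrations up to 100 uM in 0.5% DMSO, in duplicate. DDIT3 mRNA measured by TaqMan qRT-PCR, normalized to ACTB, GAPDH and POLR2A. Fitted bidirectionally against DMSO.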

Calls of active or inactive are those of the source. How the source made its calls: active means hit-call score of the fitted dose curve at least 0.9, where 1 is the maximum; inactive means score below 0.9.

Chain of Caspase-3 (Homo sapiens) (P42574 whole entry, looked up): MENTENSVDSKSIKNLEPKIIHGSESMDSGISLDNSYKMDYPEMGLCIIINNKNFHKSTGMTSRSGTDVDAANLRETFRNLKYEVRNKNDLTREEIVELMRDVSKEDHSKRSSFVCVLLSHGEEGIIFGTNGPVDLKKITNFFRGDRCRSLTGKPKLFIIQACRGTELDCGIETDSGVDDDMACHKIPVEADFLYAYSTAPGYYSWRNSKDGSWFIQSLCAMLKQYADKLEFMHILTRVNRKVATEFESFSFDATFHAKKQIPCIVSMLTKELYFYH
Chain of Cytochrome P450 3A4 (Homo sapiens) (P08684 whole entry, looked up): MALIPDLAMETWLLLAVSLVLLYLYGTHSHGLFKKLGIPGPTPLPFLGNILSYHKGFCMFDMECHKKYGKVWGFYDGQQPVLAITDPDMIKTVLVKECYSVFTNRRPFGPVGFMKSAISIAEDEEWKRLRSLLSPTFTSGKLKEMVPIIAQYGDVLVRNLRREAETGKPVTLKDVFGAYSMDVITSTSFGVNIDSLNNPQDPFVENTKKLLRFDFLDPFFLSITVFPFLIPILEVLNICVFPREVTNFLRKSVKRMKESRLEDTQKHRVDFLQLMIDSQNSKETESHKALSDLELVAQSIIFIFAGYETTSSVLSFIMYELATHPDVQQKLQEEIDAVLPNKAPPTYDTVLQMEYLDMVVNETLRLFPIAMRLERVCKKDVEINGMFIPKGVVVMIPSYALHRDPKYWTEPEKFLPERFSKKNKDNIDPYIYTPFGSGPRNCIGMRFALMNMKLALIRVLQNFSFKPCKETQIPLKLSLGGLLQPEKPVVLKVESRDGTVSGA
Chain of Cytochrome P450 2C19 (Homo sapiens) (P33261 whole entry, looked up): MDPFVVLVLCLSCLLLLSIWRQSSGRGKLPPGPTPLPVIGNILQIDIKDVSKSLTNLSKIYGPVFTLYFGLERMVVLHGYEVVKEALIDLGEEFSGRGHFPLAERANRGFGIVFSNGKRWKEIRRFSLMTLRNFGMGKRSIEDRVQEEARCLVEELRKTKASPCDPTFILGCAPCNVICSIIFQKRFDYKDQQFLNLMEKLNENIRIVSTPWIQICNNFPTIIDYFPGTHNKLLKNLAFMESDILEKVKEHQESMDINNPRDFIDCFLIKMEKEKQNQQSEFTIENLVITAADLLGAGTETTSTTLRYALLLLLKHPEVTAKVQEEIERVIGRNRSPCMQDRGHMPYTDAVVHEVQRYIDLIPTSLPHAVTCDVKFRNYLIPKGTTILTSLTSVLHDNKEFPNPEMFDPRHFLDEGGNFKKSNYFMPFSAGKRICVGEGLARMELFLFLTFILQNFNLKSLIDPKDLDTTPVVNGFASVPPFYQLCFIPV
Chain of Cytochrome P450 3A7 (Homo sapiens) (P24462 whole entry, looked up): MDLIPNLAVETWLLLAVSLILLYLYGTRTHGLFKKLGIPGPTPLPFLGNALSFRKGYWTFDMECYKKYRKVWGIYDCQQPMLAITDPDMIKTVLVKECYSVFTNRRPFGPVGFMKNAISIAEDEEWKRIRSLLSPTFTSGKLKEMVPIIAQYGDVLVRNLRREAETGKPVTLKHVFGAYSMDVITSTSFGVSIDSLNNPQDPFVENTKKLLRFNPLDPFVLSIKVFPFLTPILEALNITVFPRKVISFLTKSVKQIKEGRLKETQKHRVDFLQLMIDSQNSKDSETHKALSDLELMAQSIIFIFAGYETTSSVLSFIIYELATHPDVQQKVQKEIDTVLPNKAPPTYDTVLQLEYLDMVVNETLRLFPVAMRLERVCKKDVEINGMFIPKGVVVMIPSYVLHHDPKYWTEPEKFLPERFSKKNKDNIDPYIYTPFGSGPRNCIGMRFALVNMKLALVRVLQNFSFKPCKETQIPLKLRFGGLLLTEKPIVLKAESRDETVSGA

`CS(=O)(=O)c1cc(C(F)(F)F)ccc1C(=O)c1cnoc1C1CC1`: the compound was called inactive (in assay [1]; in the assay with Caspase-3 (Homo sapiens); in assay [2]; in assay [3]; in assay [4]; in assay [5]). The compound was classed as inactive (in [6]; with CYP2C8 (gene 1558); in the assay with CYP2C9 (gene 1559); with CYP4A11 (gene 1579); in assay [8]; in assay [9]). Moreover, the call (in assay [10]; in assay [11]; with CYP3A5 (gene 1577); in assay [12]; in [13]) was inactive. Besides, the AC50 with CYP2E1 (gene 1571) is 9.92 µM (active); in [7] it was 35 µM (active).

Regarding `COCc1cnc(C2=NC(C)(C(C)C)C(=O)N2)c(C(=O)O)c1` (configuration not stated), the result (in assay [1]; with Caspase-3 (Homo sapiens); in assay [2]; in assay [3]; in assay [4]; in [5]) was inactive. For the same compound, the compound was classed as inactive (in [6]; with CYP2C8 (gene 1558); with CYP2C9 (gene 1559); with CYP2E1 (gene 1571); in the assay with CYP4A11 (gene 1579); in assay [7]). Besides, the compound was called inactive (in assay [14]; in assay [8]; in assay [9]; in [10]; in the assay with CYP3A5 (gene 1577); in [12]). In addition, the outcome in [13] was inactive.

Turning to `COP(=S)(OC)Oc1ccc([N+](=O)[O-])c(C)c1`, the compound was called inactive (in assay [1]; with Caspase-3 (Homo sapiens); in [4]; in assay [6]; in the assay with CYP2C8 (gene 1558); with CYP2C9 (gene 1559)). In addition, the compound was called inactive (with CYP2E1 (gene 1571); with CYP4A11 (gene 1579); in [7]; in assay [14]; in assay [8]; in assay [9]). The outcome (in assay [10]; with CYP3A5 (gene 1577); in [12]; in [13]) was inactive. Further, the AC50 in assay [2] was 0.00316 µM (active); in assay [3], 50 µM (active); in assay [5], 4.75 µM (active).
